Screening data: PubChem BioAssay, Sanford-Burnham Center for Chemical Genomics
CYP2C9 activ: activators of human CYP2C9. P11712. recombinant CYP2C9, luciferin-H conversion, luminescence; active compounds read high; factor 1 = untreated enzyme, 0 = blocked. activation factor at 5 µM. 1.4% of 96,000 active. AID 1024;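 active = activation factor of 2 or more for CYP2C9 at a 5 µM dose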
Target sequence (P11712 whole entry, looked up): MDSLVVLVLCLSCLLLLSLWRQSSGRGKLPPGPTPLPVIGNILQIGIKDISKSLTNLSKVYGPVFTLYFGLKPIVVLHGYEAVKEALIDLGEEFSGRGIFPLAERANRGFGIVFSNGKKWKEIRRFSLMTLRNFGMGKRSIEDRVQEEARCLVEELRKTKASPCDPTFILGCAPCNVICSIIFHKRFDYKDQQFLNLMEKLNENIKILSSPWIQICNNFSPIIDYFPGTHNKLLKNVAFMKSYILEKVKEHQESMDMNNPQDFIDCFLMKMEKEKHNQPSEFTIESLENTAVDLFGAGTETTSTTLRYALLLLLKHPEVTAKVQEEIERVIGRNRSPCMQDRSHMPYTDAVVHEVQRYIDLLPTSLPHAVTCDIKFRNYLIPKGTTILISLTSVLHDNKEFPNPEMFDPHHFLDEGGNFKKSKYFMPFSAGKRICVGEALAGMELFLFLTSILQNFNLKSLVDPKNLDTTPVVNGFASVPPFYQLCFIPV
CYP2C9 inhib: human CYP2C9 inhibition. 20% of 96,000 active. AID 777. inhibition, % at 5 µM. CYP2C9 Supersomes, luciferin-H conversion, luminescence. P11712;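 active = blocking of liver enzyme CYP2C9 beyond about 50% at 5 µM, limit read from the data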
CYP2C19 inh: inhibitors of human CYP2C19; P33261; CYP2C19 Supersomes, luciferin-H EGE luminescence, 30 min; inhibition, % at 5 µM; 21% of 96,000 active;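 active = CYP2C19 inhibition above a set limit at 5 µM in the primary screen, cut at about 50% in these data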
PLAP activator: human PLAP activation; P05187; purified PLAP enzyme, luminescent substrate read-out; active compounds read high; activation fold at 20 µM; 1.2% of 96,000 active; AID 696; in the data active = activation fold above about 2
CYP2C19 activ: increases human CYP2C19 enzyme activity. P33261. recombinant CYP2C19, luciferin-H EGE luminescence; active compounds read high; 0 = fully inhibited enzyme, 1 = untreated enzyme. activation factor at 5 µM. 96,000 tested, under 10 active;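 active = activation factor of at least 2 at 5 µM in the primary screen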
Large screens that a line does not name were inactive. A selection: hits, their analogues and other compounds. The true share with any hit is near 31%.

CC(C)CCNC(=O)CN(CCN1CCOCC1)C(=O)Cn1nnc(-c2ccc(F)cc2)n1	none
COc1cc(C)c(S(=O)(=O)n2nnc3ccccc32)cc1C	none
Cc1sc2nc(SCc3nnc(-c4cccs4)o3)n(C3CCCC3)c(=O)c2c1C	CYP2C9 inhib 82.8
OC(c1ccc(Cl)cc1Cl)C(Cc1cccnc1)n1cncn1 (configuration not stated)	CYP2C19 inh 86.4
CC1CCN(C(c2cccs2)c2nnnn2Cc2ccccc2)CC1 (configuration not stated)	CYP2C19 inh 88
COC(=O)CC1=C(C(=O)OC)C(c2cccs2)C(C#N)=C(N)O1 (configuration not stated)	none
O=C(Nc1ccc(N2CCN(C(=O)c3ccc(Cl)cc3)CC2)cc1)c1cc2ccccc2o1	none
Cc1cc(=O)oc2c1c(C)nn2-c1nn[nH]n1	none
Cc1onc(-c2c(Cl)cccc2Cl)c1C(=O)N1CCc2ccccc21	CYP2C9 inhib 84.8, CYP2C19 inh 88.3
OCCn1c(SC2CCCCC2)nc2ccccc21	none
CCCCN(CCCC)C(=O)c1ccccc1NC(=O)CN1C(=O)c2ccccc2C1=O	CYP2C9 inhib 93, CYP2C19 inh 92
C=CCn1c(SCC(=O)NC(=O)NCCC)nnc1C1CCCCC1	CYP2C9 inhib 66, CYP2C19 inh 58
CCn1ncc([N+](=O)[O-])c1C(=O)N1CCCC1	none
COc1ccc(NC(=O)C2CC(=O)n3cnnc3S2)cc1 (configuration not stated)	none
CN1CCOCCOCCN(C)C1=O	none
CCOC(=O)c1sc2nc(N3CCOCC3)c3c(c2c1N)CCN(C)C3	none
CCn1nc(C(=O)N2CCN(Cc3ccc4c(c3)OCO4)CC2)c2ccccc2c1=O	CYP2C9 inhib 61.1
Cc1cc(NC(=O)c2oc3ccccc3c2C)ccc1-n1cnnn1	CYP2C9 inhib 77.3
CC(=O)C1=C(C)OC(N)=C(C#N)C1c1ccncc1 (configuration not stated)	none
O=C(c1ccccc1)N1CCCC(c2ccc(Cl)cc2)=N1	CYP2C19 inh 57
CC1CN(c2ccc(S(=O)(=O)N3CCOCC3)cn2)CC(C)O1 (configuration not stated)	none
Cc1ccc(NC(=O)c2ccc3c(c2)N(CC(=O)N2CCCCC2)C(=O)C(C)(C)O3)cc1	CYP2C9 inhib 99, CYP2C19 inh 58
Cc1c(Cl)cccc1N(CC(=O)N1CCCCCC1)S(C)(=O)=O	none
COc1cc(/C=N/NC(=O)CSCc2ccc([N+](=O)[O-])cc2)cc(OC)c1OC	CYP2C9 inhib 57
CN(C)S(=O)(=O)N1CCN(c2ccc(Cl)cc2)CC1	CYP2C19 inh 62.9
COc1cccc(OC)c1-c1nn2c(-c3ccccc3Cl)nnc2s1	CYP2C19 inh 82.0
O=C1CC(=Nc2ccccc2)NN1c1ccccc1	CYP2C9 inhib 84.3
COc1cc(OC)cc(-c2nnc(SCC(=O)N3CCCc4ccccc43)o2)c1	CYP2C19 inh 91.6
CC(C)(C)n1nc2c(c1NC(=O)c1ccc(S(=O)(=O)N3CCCCC3)cc1)CS(=O)C2 (configuration not stated)	none
CC(C)(C)C1CC=C2C(C#N)=C(N)C(C#N)(C#N)C(c3cccs3)C2C1 (configuration not stated)	CYP2C9 inhib 90, CYP2C19 inh 57
COC(=O)C1=C(C)NC(C)=C(C(=O)OC)C1C(=O)OCCN1C(=O)c2ccccc2C1=O	CYP2C9 inhib 70.8, CYP2C19 inh 80.2
Cc1ccc(S(=O)(=O)NCC(=O)N2CCOCC2)cc1	none
Cc1ccc(-n2nc(C)c(C3C(C#N)=C(N)OC4=C3C(=O)CCC4)c2Cl)cc1 (configuration not stated)	CYP2C9 inhib 53, CYP2C19 inh 91
CC(C)(C)NC(=O)COC(=O)c1cc(S(=O)(=O)N2CCCCC2)ccc1N1CCOCC1	CYP2C9 inhib 82, CYP2C19 inh 66
CCN(CC)C(=O)C1CCCN(Cc2ccc3c(c2)OCO3)C1 (configuration not stated)	none
O=C(COc1ccc2c(c1)OCO2)NC12CC3CC(CC(C3)C1)C2	CYP2C9 inhib 74.6, CYP2C19 inh 93.8
CCOC(=O)C(C)(C)Sc1nc2c(cnn2-c2ccc(Cl)cc2)c(=O)[nH]1	CYP2C9 inhib 76
COc1ccc(C(=O)NCC(C)(C)SCc2c(C)cc(C)cc2C)cc1	none
CC(=O)/C(=N/Nc1cccc(Cl)c1)N1CCOCC1	CYP2C9 inhib 64.8, CYP2C19 inh 72.0
NC1C2CN(c3nc4c(cc3F)c(=O)c(C(=O)O)cn4-c3ccc(F)cc3F)CC12 (configuration not stated)	none
O=C(NCC1CCCO1)c1onc(CSc2ccccc2F)c1C(=O)O (configuration not stated)	none
O=C(NC1CC1)C1CCN(c2ccc(S(=O)(=O)N3CCOCC3)cc2)CC1	CYP2C9 inhib 74.4
Cc1ccc(/C=C/C(=O)N2CC(C)CC(C)C2)o1 (configuration not stated)	none
CCC1CCCCN1Cc1cc(OC)c(O)c([N+](=O)[O-])c1 (configuration not stated)	none
COc1cc(NS(=O)(=O)c2ccc(C)c(C)c2)c(OC)cc1Cl	CYP2C9 inhib 95, CYP2C19 inh 100
CCSc1nnc(NC(=O)C2CC=CCC2C(=O)O)s1 (configuration not stated)	CYP2C9 inhib 79.2
CC(/C=N/NC(=O)Cc1cc(=O)[nH][nH]1)=C\c1ccccc1	none
COc1ccc2c(=O)c(-c3ccccc3C)c(C)oc2c1	none
Cc1ccc(S(=O)(=O)NCCCN(C)C)cc1	none
O=C1CCCc2c1nn(-c1ccccc1)[n+]2[O-]	none
O=C(CSCc1cnn(-c2ccccc2)c1-n1cccc1)NCCN1CCOCC1	none
CCOC(=O)c1ccc(N2C(=O)CC(NC3CCN(C(=O)c4cccc(Cl)c4)CC3)C2=O)cc1 (configuration not stated)	none
CC(C)CCNC(=O)NC(=O)Cn1cc(C(F)(F)F)ccc1=O	none
C=CCSc1nnc(-c2nnc(SCC=C)n2-c2ccccc2)n1-c1ccccc1	none
C=CCn1c(SCc2c(C(=O)OC)sc(N)c2C(=O)OC)nnc1-c1ccc(Br)cc1	CYP2C9 inhib 87.1, CYP2C19 inh 71.5
CC(=C/c1ccccc1)/C=N/n1c(-c2ccco2)n[nH]c1=S	none
Cc1cccc2cc(C#N)c(SCC(=O)NNC(=O)Cc3ccccc3)nc12	none
O/N=C/c1ccccc1OCc1ccc(Cl)cc1	CYP2C9 inhib 68.8, CYP2C19 inh 52.4
COCCNC(=O)c1ccccc1NC(=O)c1ccccc1N(C)S(=O)(=O)c1ccc(C)cc1	CYP2C9 inhib 94.7, CYP2C19 inh 84.2
CCOC(=O)CNC(=O)CSc1nc2cccnc2n1C1CCCCC1	none
Cc1ccc(C2Nc3ccccc3C(=O)N2Cc2ccco2)cc1 (configuration not stated)	CYP2C9 inhib 86
C=CCOC(=O)C1=C(C)OC(N)=C(C#N)C1c1ccoc1 (configuration not stated)	CYP2C19 inh 82.5
S=c1[nH]ncn1-c1ccccn1	none
CCn1c(C(=O)N2CCC(Cc3ccccc3)CC2)cc2sccc21	CYP2C9 inhib 57.7, CYP2C19 inh 59.3
